This is a sample that favours compounds with a hit; in the whole collection about 11% have one here.
HP1b chromo inh: HTS for Inhibitors of HP1-beta Chromodomain Interactions with Methylated Histone Tails; Chromobox protein homolog 1 (Homo sapiens), P83916; hit rate 0.56% among 390,000; Potency, µM (titrated, usually from 114 µM), without a hit: at the highest dose activity change, negative = inhibition, actives largely listed as inhibitors; AID 540317, 2011; AlphaScreen HP1-beta / biotin-H3K9me3 peptide binding; also: nearly all actives have a fitted effect of over 70% in size
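AlphaScreen: HP1-beta (50 nM) preformed 30 min with biotin-H3(1-18)K9me3 peptide (50 nM) in PBS pH 7.4, 0.01% Tween-20. Compound added for 30 min at RT, then streptavidin donor/nickel chelate acceptor beads (10 ug/mL) for 30 min.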
G9a block: qHTS Assay for Inhibitors of Histone Lysine Methyltransferase G9a; Histone-lysine N-methyltransferase EHMT2 (Homo sapiens), Q96KQ7; G9a H3K9 monomethylation, AlphaScreen, 2 h; Potency, µM (top dose mostly 102 µM), for inactives: top-dose activity, negative = inhibition, most hits filed as inhibitors; hit rate 8.8% among 350,000; AID 504332, 2011; also: % is scaled to controls: 0 for no effect and ±100 for the full control effect; nearly all actives have a fitted effect of over 75% in size
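AlphaScreen detection with an anti-monomethyl H3K9 antibody quantified product after a 2 h room-temperature reaction containing 500 nM biotinylated H3K9 peptide, 20 µM SAM and 20 nM enzyme, which had been preincubated 15 min with compound.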
VDR inhibitor: Inhibitors of the vitamin D receptor (VDR): qHTS | Vitamin D3 receptor (Homo sapiens), P11473 | VDR-SRC2-3 peptide fluorescence polarization, 2 h | Potency, µM, for inactives: max response, negative = inhibition, usual class: inhibitors | hit rate 0.93% among 400,000 | AID 504847, 2011; also: % is scaled to controls: 0 for no effect and ±100 for the full control effect
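Fluorescence polarization assay of small-molecule disruption of VDR binding to coregulator peptide SRC2-3. Compounds and controls pin-transferred, then read after 2 h incubation at ambient room temperature.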
JMJD2A Tudor inh: qHTS Assay for Inhibitors of JMJD2A-Tudor Domain. Potency, µM (series often up to 114 µM), for the others: top-dose activity change, negative = inhibition, hits mostly inhibitors. Lysine-specific demethylase 4A (Homo sapiens), O75164. hit rate 4.4% among 390,000. AID 504339, 2011. AlphaScreen JMJD2A-Tudor / H3K4me3 peptide binding; also: % is scaled to controls: 0 for no effect and ±100 for the full control effect; nearly all actives have a fitted effect of over 50% in size
BAZ2B inh: qHTS Assay for Inhibitors of BAZ2B | AlphaScreen BAZ2B-H3K14Ac peptide displacement | Potency, µM (highest dose often 114 µM), without a hit: at the highest dose activity change, negative = inhibition, hits mostly inhibitors | AID 504333, 2011 | hit rate 4.4% among 360,000; also: % is scaled to controls: 0 for no effect and ±100 for the full control effect; nearly all actives have a fitted effect of over 60% in size
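Multi-concentration screen (max 110 uM) measuring displacement of acetylated histone H3 peptide from BAZ2B by AlphaScreen, using 50 nM protein, 50 nM peptide and 10 ug/mL streptavidin donor plus Ni-chelate acceptor beads.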
PLK1 PBD block: qHTS for Inhibitors of PLK1-PDB (polo-like kinase 1 - polo-box domain): Primary Screen. Serine/threonine-protein kinase PLK1 (Homo sapiens), P53350. Plk1 PBD binding of FITC phosphopeptide, fluorescence polarization. Potency, µM, inactives show max response, negative = inhibition, most hits filed as inhibitors. hit rate 2.8% among 360,000. AID 720504, 2013; also: series mostly up to about 57 µM; % is scaled to controls: 0 for no effect and ±100 for the full control effect; nearly all actives have a fitted effect of over 65% in size
Target sequence (P53350 whole entry, looked up, the tested form may be a part): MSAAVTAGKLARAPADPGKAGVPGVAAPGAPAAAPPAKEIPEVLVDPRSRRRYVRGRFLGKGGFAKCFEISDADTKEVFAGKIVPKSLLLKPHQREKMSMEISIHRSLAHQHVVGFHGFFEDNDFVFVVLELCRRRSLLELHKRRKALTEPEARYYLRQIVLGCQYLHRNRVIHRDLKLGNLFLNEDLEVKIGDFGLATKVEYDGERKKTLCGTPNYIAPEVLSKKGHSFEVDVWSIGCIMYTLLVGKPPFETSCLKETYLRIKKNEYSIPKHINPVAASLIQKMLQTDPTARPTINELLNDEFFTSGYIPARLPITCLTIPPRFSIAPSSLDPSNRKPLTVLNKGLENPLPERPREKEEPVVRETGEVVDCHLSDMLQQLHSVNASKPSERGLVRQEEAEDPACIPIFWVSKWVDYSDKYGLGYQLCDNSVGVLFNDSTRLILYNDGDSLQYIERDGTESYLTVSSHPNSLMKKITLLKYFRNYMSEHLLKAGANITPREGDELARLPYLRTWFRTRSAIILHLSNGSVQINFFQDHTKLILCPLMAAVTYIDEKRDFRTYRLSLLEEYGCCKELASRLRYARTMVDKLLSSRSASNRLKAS
* hit, by the source's call; ? = inconclusive; · = no result shown; [ ] = dose if it differs, or a comment. Calls follow the shape of the dose curve; as a rule, active = well fitted curve in the direction sought with a large enough effect; inconclusive = small, poorly fitted or top-dose-only effect, or another doubt; inactive = no such curve, though single readings can be large; an effect the other way counts as inactive or inconclusive. Potency is read from the fitted curve at half-maximal effect.

SMILES	HP1b chromo inh	G9a block	VDR inhibitor	JMJD2A Tudor inh	BAZ2B inh	PLK1 PBD block
O=[N+]([O-])c1ccc(-c2nc(Nc3ccc(O)cc3)c3ccccc3n2)cc1	19%	?	7%	-12%	-4%	-2%
O=[N+]([O-])c1ccc(NC2CCCCC2)nc1	0%[57 µM]	·	-11%	-8%	·	0%
Cc1cc(C)cc(N2C(=O)CC(Sc3ccccc3C(=O)O)C2=O)c1 (stereo not given)	40%	?	?	?	-12%	-19%
COc1cc2[nH]c3c(=O)n(CCN4CCOCC4)cnc3c2cc1OC	8%	?	-23%	-16%	-12%	-6%
OCCC1CN(Cc2c(O)ccc3ccccc23)CCN1CCc1ccccc1 (stereo not given)	-2%	2µM*	?	?	-29%	24µM*
Cc1csc(SCC(=O)Nc2cc(S(=O)(=O)N3CCOCC3)ccc2N2CCOCC2)n1	48%	3%[12.7 µM]	-7%	-7%	3%	3%
Cc1cc(/C=N/n2cnnc2)c(C)n1-c1ccc(OCc2ccccc2F)cc1	?	?	-8%	56µM*	?	-3%
O=C(CSc1nncc(=O)[nH]1)Nc1cccc([N+](=O)[O-])c1	51%	-13%	?	-13%	-21%	21µM*
CCn1c(SCC(N)=O)nc2sc3c(c2c1=O)CCCC3	38%	45µM*	-2%	-9%	-6%	-8%
COC(=O)c1cn(C(=O)c2cc(OC)c(OC)c(OC)c2)c2ccccc12	39%	·	-5%	1%	12%	-3%
O=C(O)c1ccc(-n2cccc2/C=C2/NC(=O)N(c3cccc(Cl)c3)C2=O)cc1	?	8.9µM*	-29%	20µM*	16µM*	27µM*
COC(=O)c1cc2sc(Cl)cc2n1Cc1c(C)cc(C)cc1C	62%	-3%[59 µM]	-12%	3%	-29%	·
O=C(CSc1nnnn1C1CCCCC1)NCCc1ccccc1	26%	-1%[59 µM]	-12%	-9%	7%	-10%
CS(=O)(=O)N1CCN(c2ccccc2NC(=O)c2ccc([N+](=O)[O-])o2)CC1	?	-3%	?	3.2µM*	-9%	3.4µM*
O=C(CN1C(=O)C2C3C=CC(C4CC34)C2C1=O)OCC(=O)c1ccccc1 (stereo not given)	29%	6%[59 µM]	-21%	-15%	3%	-16%
C/C(=N\NC(=O)c1nnn(-c2nonc2N)c1CN1CCCCC1)c1ccccc1O	21%	11%	-12%	?	45µM*	-7%
CCc1ccc2ncc3c(-c4ccccc4)nn(-c4ccccc4)c3c2c1	4%	2%[59 µM]	6%	-12%	·	·
COc1ccc2c(c1OC)C(=O)OC2Nc1nc(-c2ccc(-c3ccccc3)cc2)cs1 (stereo not given)	?	40µM*	-30%	?	?	27µM*
Cc1ccc(C(=O)/C=C/NCc2ccc(F)cc2)cc1	21%	-11%[59 µM]	0%	-11%[57.1 µM]	-6%	-12%
CCC1OC(=O)C[C@@H](O)[C@H](C)[C@@H](OC2OC(C)CC(N(C)C)C2O)[C@@H](CC=O)C[C@@H](C)C(=O)/C=C/[C@]2(C)OC2C1C (stereo not given in full)	·	0%[12.7 µM]	-3%	·	·	·
CCOc1ccc(CC(=O)C2C(=O)CCCC2=O)cc1OCC	45%	11µM*	-16%	25µM*	?	-16%
COC1C=CC23c4cc5c(cc4CN(CC2O)C3C1)OCO5 (stereo not given)	·	-25%[2.33 µM]	-3%	·	·	·
Cc1ccnc(SCC(=O)N2CCc3ccccc32)n1	25%	18%	-11%	-3%	-9%	0%
Cc1cc(OCc2ccc(C(=O)n3cccn3)o2)ccc1Cl	26%	-18%[59 µM]	-8%	-5%[57.1 µM]	21%	24µM*
O=C(Cn1nnc(-c2ccc(Cl)cc2)n1)N1CCN(C(=O)c2ccco2)CC1	43%	24%[12.7 µM]	-21%	-1%	12%	7%
SMILES	HP1b chromo inh	G9a block	VDR inhibitor	JMJD2A Tudor inh	BAZ2B inh	PLK1 PBD block
COc1ccc(OCCCC(=O)Nc2cc(Cl)ccc2-n2cncn2)cc1	4%	45µM*	-9%	-14%	7%	-2%
O=C1CC(c2ccco2)Cc2nc(N3CCc4ccccc4C3)ncc21 (stereo not given)	-11%	45µM*	-7%	-25%	?	-20%
CCC1CCCCC1	·	·	10%	·	·	·
Oc1cccc(C=Nc2cccc3ccccc23)c1O	?	·	28µM*	14µM*	45µM*	-11%
CN(C)CCNc1oc(COc2ccc(-c3ccccc3)cc2)nc1C#N	-16%	45µM*	7%	?	?	-4%
CCc1ccccc1NC(=O)C1COc2ccccc2C1 (stereo not given)	26%[57 µM]	-1%[59 µM]	13%	-1%	0%	·
CC(C)C[C@@H](CC(=O)N[C@@H](CCC(=O)O)CC(=O)O)NC(=O)[C@@H]1CCCC[C@H]1NC(=O)C[C@@H](NC(=O)C[C@H](CO)NC(=O)[C@@H]1CNCC[C@H]1N)C(C)C	·	·	-2%	·	·	·
Cc1ccc(-c2csc(N3CCN(CCCn4c(-c5ccncc5)nc5ccccc54)CC3)n2)cc1	?	50µM*	-6%	?	?	-6%
CC(C)n1nnnc1SCC(=O)Nc1ccccc1N1CCOCC1	11%	-12%	0%	-14%	7%	-5%
CCOc1ccc(NC(=O)CSc2nc(C)c(C(=O)Nc3ccccc3)c(-c3ccc(Cl)cc3)c2C#N)cc1	51%	46%[59 µM]	4%	-10%	1%	·
CCOC(=O)N1CCc2c(sc3c2c(=O)n(-c2ccc(Cl)cc2)c(=O)n3CC(=O)Nc2ccccc2)C1	-8%	0%[59 µM]	19%	-13%	-4%	·
Cc1ccccc1C=O	46%	-5%[0.501 µM]	16%	-1%	-3%	-2%
CC/C(=N\Nc1ccc([N+](=O)[O-])cc1[N+](=O)[O-])c1ccc(O)cc1	-9%	-35%[12.7 µM]	-15%	-30%	11µM*	-6%
OC[C@@H]1CN(Cc2ccccc2)C[C@H](n2ccc3c(N4CCCC4)ncnc32)O1	·	·	·	·	·	1%
CC(C)N1CCc2c(sc(NC(=O)c3nc4ccccc4s3)c2C(N)=O)C1	-1%	45µM*	-11%	?	-36%	-19%
Cc1nc(-c2ccc(F)cc2)c(CC(=O)N(C)CC(=O)Nc2ccc(Br)cc2C)s1	6%	32µM*	4%	-33%	-19%	2%
O=[N+]([O-])c1ccccc1OCCN1CCOCC1	9%	·	-8%	-15%	8%	-3%
Cc1cccc(Nc2nc(N)nc(CN3CCN(Cc4ccc5c(c4)OCO5)CC3)n2)c1	-7%	3%[59 µM]	-2%	50µM*	?	-12%

Screening data: PubChem BioAssay, National Center for Advancing Translational Sciences (NCATS)
